Inconclusive results are not listed. Where a call stands in place of a potency, no number is given. A number with no mark means an inactive call. The source made the active and inactive calls. Calls follow the shape of the full dose curve.

D(2) dopamine receptor (Homo sapiens), sequence (P14416 whole entry, looked up): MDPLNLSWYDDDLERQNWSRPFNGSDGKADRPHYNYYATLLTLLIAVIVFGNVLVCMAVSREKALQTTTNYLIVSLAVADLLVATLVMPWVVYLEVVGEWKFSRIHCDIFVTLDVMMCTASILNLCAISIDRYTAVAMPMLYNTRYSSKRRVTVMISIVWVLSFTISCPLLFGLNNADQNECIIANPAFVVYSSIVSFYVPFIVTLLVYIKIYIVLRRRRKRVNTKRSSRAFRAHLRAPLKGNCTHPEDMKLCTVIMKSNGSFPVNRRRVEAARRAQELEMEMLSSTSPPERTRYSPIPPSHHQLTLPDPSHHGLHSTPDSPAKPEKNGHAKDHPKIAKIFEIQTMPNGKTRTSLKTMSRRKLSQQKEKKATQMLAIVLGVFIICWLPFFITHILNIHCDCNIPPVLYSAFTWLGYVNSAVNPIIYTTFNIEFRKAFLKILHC

The target of this assay is D(2) dopamine receptor (Homo sapiens) (UniProt P14416). Nature of the assay: Dopamine D2 receptor (DRD2) small molecule agonists, cell-based qHTS assay (AID 1963594). Also: nearly all actives have a fitted effect of over 35% in size. The note with it: HEK293-DRD2 cAMP HTRF, agonist mode, 30 min; series mostly up to 92.4 µM; activation: at the top concentration. The source says:
National Center for Advancing Translational Sciences [NCATS]
Division of Preclinical Innovation [DPI]
U.S. Environmental Protection Agency [EPA]
National Institutes of Environmental Health Sciences [NIEHS]
National Toxicology Program [NTP]
U.S. Food and Drug Administration [FDA]
DRD2 is the D2 subtype of the dopamine receptor, which is coupled to Gi subtype of G protein-coupled receptor. This G protein-coupled receptor inhibits adenylyl cyclase activity. The DRD2-HEK293 cell line stably expressing D2 dopamine receptor can be used for screening agonists and antagonists of interactions between D2 and its ligands. The Hek293-DRD2 cAMP assay is based on HTRF technology. It measures changes of cAMP accumulation in response to Gi coupled GPCR activation or inhibition.
Tox21 Assay Protocol Summary:
DRD2-Hek293 cells were dispensed at 600 cells/3uL/well in 1536-well white plates using a Multidrop Dispenser. After the assay plates were incubated at a 37 C/5% CO2 incubator for 24 h, 1 uL of Ro20-1724 at final concentration of 0.1 mM was transferred to the assay plate by a Flying Reagent Dispenser. Following Ro20-1724 addition, 23 nL of compound dissolved in DMSO, positive controls or DMSO only was added to the assay plates via Wako pintool station. The assay plates were incubated at room temperature for 10 min. Next, 1 uL of NKH477 at 200nM was added into the plates. After the assay plates were incubated at room temperature for an additional 30 min, 2.5 ul/well of cAMP-d2 and 2.5 ul/well of anti-cAMP-cryptate were added respectively into the assay plates using a Flying Reagent Dispenser. The plates were incubated at room temperature for 1 h. The fluorescence intensity in the plates was measured at 340 nm excitation and 665 & 620 nm emission by an Envision plate reader.
A general note: In qHTS, concentration-response curves come from the screen itself.
For the molecule `CC(c1ccc(O)cc1)c1ccc(O)cc1`, the Potency entry is “inactive”.

Regarding `CCCCNC(=O)n1c(NC(=O)OC)nc2ccccc21`, the Potency result was “inactive”.

Take `Nc1ccccc1C(=O)OCCc1ccccc1`: the Potency result was “inactive”.

As for `Nc1cnn(-c2ccccc2)c(=O)c1Cl`, the “activation” value was 2.51%.

`C[C@]12CCC(=O)C=C1CC[C@@H]1[C@@H]2CC[C@@]2(C)[C@H]1CC[C@]2(C)O`: the Potency entry is “inactive”.

For `COc1ccccc1OC`, the “activation” value is -8.62%.

Consider `O=C(O)c1ccccc1O`, for which the Potency result was “inactive”.

For `C=CCc1ccc(OC)cc1`, the Potency result is “inactive”.

In the case of `Oc1ccc(Cl)cc1Cc1ccccc1`, the Potency result is “inactive”.

Take `CCOP(=O)(O)OCC` (tested in a mixture with another compound): the Potency entry is “inactive”.

For `N#Cc1ccccn1`, the Potency result was “inactive”.

In the case of `NC1(c2ccccc2)CCCCC1`, the “activation” value is -1.34%.

Take `COC(=O)c1ccccc1N`: the Potency result was “inactive”.

For `CC[n+]1ccccc1`, the Potency result is “inactive”.

Regarding `C[N+](C)(C)CC(=O)[O-]`, the Potency result was “inactive”.

With `CCCCCCCCCl`, the Potency entry is “inactive”.

On to `CCn1cc[n+](C)c1C`, for which the Potency result is “inactive”.

In the case of `CCCCOC(=O)COC(=O)c1ccccc1C(=O)OCCCC`, the Potency result is “inactive”.

On to `CNC(=O)CSP(=S)(OC)OC`, for which the Potency entry was “inactive”.

On to `Nc1ccc(-c2ccccc2)cc1`, for which the Potency entry was “inactive”.

Take `COc1nc(C)nc(NC(=O)NS(=O)(=O)c2ccccc2Cl)n1`: the “activation” value is 1.85%.

Take `Cc1ccc(N)cc1C`: the “activation” value is -4.79%.

Take `Nc1ccc(Cl)cc1`: the Potency entry is “inactive”.

Take `CC(C)(c1ccccc1)c1cc(-n2nc3ccccc3n2)c(O)c(C(C)(C)c2ccccc2)c1`: the “activation” value was 2.77% [at 42.5 µM].

As to `Clc1ccc(C(c2ccccc2Cl)C(Cl)(Cl)Cl)cc1` (stereo not given), the “activation” value was -3.06%.

With `CCBr`, the “activation” value was -3.31%.

For the molecule `C1CC2OC2CC1C1CO1` (stereo not given), the “activation” value is 0.904%.

Regarding `N#CC(Cl)Cl`, the “activation” value was -1.68%.

Turning to `CC(O)CN(CC(C)O)CC(C)O` (stereo not given), the Potency result was “inactive”.

As for `CCCCOC(=O)c1ccccc1C(=O)OCc1ccccc1`, the “activation” value is -0.178%.

With `O=NN(c1ccccc1)c1ccccc1`, the Potency entry is “inactive”.

Regarding `CCCCN=C=O`, the “activation” value is 1.18%.

With `CC(C)(C)C(O)(CCc1ccc(Cl)cc1)Cn1cncn1` (stereo not given), the Potency entry is “inactive”.

Turning to `CC(Cl)C(=O)O` (stereo not given), the “activation” value was -2.27%.

Consider `CCCCCCOC(=O)c1ccccc1C(=O)OCCCCCC`, for which the Potency result is “inactive”.

With `c1nc[nH]n1`, the Potency result is “inactive”.

As for `CCN(N=O)C(N)=O`, the Potency result is “inactive”.

Regarding `Cc1ccc(CCl)cc1`, the “activation” value was 0.41%.

For `O=C(O)C(Cl)(Cl)Br`, the “activation” value was -1.9%.

With `Nc1c(Cl)c(Cl)nc(C(=O)O)c1Cl`, the Potency entry was “inactive”.
